# Experimental data taken from article PMC7862700, “An all-to-all approach to the identification of sequence-specific readers for epigenetic DNA modifications on cytosine”.
# Legend:
# Experiment in all cases: DAPPL (digital affinity profiling via proximity ligation, sequencing); 10 mM Tris-HCl pH 7.5, 50 mM NaCl, 1 mM DTT, 4% glycerol, room temperature, 30 min; GST-TFs on glutathione beads, 16-mer random dsDNA library, 0.1% formaldehyde crosslink after washing; high values mean tight binding
# FLI1 = target: T1, FLI1 (Homo sapiens, UniProt Q01543 1-452); conditions: protein: recombinant; tags: N-terminal GST; dsDNA, one strand shown
# T1 sequence: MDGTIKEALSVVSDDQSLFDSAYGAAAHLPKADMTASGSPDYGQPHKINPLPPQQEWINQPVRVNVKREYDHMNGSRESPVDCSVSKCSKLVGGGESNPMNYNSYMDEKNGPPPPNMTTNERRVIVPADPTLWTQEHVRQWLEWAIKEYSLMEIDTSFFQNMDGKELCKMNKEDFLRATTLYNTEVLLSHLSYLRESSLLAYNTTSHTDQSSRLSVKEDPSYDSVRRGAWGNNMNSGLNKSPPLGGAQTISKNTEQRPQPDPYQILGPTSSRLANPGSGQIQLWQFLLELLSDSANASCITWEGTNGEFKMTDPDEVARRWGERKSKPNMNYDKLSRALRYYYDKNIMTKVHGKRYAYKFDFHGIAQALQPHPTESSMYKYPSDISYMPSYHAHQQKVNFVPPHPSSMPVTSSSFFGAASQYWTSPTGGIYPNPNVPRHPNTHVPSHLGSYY
# Outline: (§1)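 A tag-only sample was pooled with DNA-barcoded human transcription factors that had been expressed in yeast as GST fusions and captured on glutathione beads. The pools were incubated for 30 min at room temperature with 200 nmole of a random double-stranded 16-mer DNA library in Tris/NaCl/DTT/glycerol buffer, then washed, crosslinked with 0.1% formaldehyde, proximity-ligated (BsaI/T4 ligase, 1 h, 37 °C), PCR-amplified and sequenced on an Illumina NextSeq500. Binding signal is each hexamer's read frequency for a factor divided by its frequency for the tag-only sample.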
# ELK1 = target: T2, ELK1 (Homo sapiens, UniProt P19419 1-428); conditions: protein: recombinant; tags: N-terminal GST; dsDNA, one strand shown
# T2 sequence: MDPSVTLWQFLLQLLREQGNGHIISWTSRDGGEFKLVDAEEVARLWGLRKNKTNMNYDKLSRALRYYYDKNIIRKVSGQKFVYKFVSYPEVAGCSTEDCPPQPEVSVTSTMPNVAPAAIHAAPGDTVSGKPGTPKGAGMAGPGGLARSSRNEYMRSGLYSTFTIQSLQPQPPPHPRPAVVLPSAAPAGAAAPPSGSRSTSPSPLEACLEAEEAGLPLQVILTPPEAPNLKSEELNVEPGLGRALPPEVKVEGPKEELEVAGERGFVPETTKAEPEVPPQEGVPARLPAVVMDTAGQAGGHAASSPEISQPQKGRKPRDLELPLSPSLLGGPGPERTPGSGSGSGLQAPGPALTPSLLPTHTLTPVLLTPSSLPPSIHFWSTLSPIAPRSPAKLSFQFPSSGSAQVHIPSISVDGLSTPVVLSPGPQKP
# Outline: as §1
# GABPA = target: T3, GABPA (Homo sapiens, UniProt Q06546 1-454); conditions: protein: recombinant; tags: N-terminal GST; dsDNA, one strand shown
# T3 sequence: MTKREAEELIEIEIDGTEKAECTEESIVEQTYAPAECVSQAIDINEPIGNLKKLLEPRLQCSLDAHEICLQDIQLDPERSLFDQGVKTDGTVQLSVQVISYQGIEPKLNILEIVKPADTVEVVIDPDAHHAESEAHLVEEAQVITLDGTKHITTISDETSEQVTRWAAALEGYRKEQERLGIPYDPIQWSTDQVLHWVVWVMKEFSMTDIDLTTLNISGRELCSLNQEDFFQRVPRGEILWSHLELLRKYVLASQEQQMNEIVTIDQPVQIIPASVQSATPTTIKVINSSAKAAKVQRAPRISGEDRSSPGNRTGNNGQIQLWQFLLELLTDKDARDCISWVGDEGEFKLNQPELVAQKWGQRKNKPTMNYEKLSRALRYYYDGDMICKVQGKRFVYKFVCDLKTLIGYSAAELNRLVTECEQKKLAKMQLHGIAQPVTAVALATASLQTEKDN
# Outline: as §1
# ERG = target: T4, ERG (Homo sapiens, UniProt P11308 1-479); conditions: protein: recombinant; tags: N-terminal GST; dsDNA, one strand shown
# T4 sequence: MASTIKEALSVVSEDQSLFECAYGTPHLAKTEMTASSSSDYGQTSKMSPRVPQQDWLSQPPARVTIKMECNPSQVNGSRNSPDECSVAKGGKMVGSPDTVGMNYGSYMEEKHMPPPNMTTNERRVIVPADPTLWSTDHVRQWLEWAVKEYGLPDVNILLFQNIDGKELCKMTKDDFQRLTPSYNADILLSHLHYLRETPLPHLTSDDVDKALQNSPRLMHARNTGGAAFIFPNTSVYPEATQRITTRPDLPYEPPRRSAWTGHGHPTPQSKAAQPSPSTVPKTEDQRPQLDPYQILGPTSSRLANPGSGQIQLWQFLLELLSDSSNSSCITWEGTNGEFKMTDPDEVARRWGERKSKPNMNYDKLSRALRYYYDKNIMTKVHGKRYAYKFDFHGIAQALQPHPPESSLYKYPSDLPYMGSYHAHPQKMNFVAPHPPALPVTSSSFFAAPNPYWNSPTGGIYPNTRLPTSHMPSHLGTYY
# Outline: as §1
# ELF1 = ELF1 (Homo sapiens, UniProt P32519 1-619); conditions: protein: recombinant; tags: N-terminal GST; dsDNA, one strand shown
# Chain of ELF1 (P32519 whole entry): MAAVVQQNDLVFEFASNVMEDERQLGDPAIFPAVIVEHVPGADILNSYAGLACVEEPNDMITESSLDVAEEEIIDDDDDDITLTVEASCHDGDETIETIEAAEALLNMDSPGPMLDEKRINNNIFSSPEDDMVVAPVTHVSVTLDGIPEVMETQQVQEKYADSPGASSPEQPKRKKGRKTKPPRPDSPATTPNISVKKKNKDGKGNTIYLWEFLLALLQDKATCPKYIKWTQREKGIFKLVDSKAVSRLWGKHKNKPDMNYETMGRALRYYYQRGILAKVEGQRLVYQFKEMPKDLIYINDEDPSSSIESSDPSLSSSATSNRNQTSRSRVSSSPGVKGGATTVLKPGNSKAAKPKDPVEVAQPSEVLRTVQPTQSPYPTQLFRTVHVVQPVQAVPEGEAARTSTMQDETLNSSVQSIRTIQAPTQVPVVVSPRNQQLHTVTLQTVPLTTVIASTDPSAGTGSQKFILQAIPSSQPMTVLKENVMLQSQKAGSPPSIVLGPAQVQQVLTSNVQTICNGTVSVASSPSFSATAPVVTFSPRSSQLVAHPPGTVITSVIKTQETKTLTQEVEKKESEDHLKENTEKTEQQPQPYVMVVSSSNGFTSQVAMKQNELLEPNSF
# Outline: as §1
# EHF = target: T5, EHF (Homo sapiens, UniProt Q9NZC4 1-300); conditions: protein: recombinant; tags: N-terminal GST; dsDNA, one strand shown
# T5 sequence: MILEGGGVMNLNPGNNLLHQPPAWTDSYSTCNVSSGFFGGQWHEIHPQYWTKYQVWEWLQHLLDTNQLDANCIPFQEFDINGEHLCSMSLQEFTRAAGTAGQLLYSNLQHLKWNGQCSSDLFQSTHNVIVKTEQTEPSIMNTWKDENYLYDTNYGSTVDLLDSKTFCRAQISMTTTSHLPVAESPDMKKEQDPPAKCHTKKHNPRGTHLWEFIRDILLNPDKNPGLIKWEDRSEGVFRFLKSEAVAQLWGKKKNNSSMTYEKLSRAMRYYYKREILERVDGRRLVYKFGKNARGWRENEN
# Outline: as §1
# SPI1 = SPI1 (Homo sapiens, UniProt P17947 1-270); conditions: protein: recombinant; tags: N-terminal GST; dsDNA, one strand shown
# Outline: as §1
# SPIB = SPIB (Homo sapiens, UniProt Q01892 1-262); conditions: protein: recombinant; tags: N-terminal GST; dsDNA, one strand shown
# Chain of SPIB (Q01892 whole entry): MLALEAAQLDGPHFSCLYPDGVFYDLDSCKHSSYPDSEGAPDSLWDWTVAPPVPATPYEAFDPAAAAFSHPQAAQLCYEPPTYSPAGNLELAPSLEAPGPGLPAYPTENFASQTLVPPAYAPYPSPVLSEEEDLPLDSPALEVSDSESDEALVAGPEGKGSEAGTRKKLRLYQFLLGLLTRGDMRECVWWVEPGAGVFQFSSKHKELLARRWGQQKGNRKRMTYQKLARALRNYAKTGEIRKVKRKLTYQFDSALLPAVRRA
# Outline: as §1
# ELK3 = target: T6, ELK3 (Homo sapiens, UniProt P41970 1-407); conditions: protein: recombinant; tags: N-terminal GST; dsDNA, one strand shown
# T6 sequence: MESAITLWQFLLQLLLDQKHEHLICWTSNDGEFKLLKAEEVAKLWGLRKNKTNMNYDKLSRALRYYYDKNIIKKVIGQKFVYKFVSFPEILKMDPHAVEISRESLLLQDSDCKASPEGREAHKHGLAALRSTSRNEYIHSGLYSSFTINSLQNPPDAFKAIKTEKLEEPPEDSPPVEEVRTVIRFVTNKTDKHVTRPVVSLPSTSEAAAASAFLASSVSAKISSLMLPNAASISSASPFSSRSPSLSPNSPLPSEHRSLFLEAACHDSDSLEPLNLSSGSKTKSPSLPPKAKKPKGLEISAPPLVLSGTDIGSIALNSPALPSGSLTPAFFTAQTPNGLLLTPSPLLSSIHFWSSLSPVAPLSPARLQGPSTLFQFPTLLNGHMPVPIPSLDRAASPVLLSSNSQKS
# Outline: as §1
# FEV = target: T7, FEV (Homo sapiens, UniProt Q99581 1-238); conditions: protein: recombinant; tags: N-terminal GST; dsDNA, one strand shown
# T7 sequence: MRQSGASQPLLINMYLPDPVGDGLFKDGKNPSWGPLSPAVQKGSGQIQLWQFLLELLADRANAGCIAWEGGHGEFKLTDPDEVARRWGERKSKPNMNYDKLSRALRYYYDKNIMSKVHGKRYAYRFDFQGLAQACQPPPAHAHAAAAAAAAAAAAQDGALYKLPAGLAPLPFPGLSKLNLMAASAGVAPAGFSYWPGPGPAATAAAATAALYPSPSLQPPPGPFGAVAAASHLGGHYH
# Outline: as §1
# ETV5 = ETV5 (Homo sapiens, UniProt P41161 1-510); conditions: protein: recombinant; tags: N-terminal GST; dsDNA, one strand shown
# Chain of ETV5 (P41161 whole entry): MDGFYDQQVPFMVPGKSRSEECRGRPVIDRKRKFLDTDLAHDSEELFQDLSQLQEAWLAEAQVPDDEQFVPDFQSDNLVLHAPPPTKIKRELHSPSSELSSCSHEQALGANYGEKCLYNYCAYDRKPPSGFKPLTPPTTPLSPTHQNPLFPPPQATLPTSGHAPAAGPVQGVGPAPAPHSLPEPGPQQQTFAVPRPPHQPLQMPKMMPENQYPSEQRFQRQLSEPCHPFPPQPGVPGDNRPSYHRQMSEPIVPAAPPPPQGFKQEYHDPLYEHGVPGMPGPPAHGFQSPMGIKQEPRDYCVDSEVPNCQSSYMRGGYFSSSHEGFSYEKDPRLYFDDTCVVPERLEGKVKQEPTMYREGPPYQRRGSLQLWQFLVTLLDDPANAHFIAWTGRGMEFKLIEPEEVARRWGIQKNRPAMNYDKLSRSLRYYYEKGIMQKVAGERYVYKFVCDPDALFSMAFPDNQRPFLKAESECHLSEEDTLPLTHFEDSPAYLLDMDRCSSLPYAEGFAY
# Outline: as §1
# HSF1 = HSF1 (Homo sapiens, UniProt Q00613 1-529); conditions: protein: recombinant; tags: N-terminal GST; chain copies: 3; dsDNA, one strand shown
# Chain of HSF1 (Q00613 whole entry): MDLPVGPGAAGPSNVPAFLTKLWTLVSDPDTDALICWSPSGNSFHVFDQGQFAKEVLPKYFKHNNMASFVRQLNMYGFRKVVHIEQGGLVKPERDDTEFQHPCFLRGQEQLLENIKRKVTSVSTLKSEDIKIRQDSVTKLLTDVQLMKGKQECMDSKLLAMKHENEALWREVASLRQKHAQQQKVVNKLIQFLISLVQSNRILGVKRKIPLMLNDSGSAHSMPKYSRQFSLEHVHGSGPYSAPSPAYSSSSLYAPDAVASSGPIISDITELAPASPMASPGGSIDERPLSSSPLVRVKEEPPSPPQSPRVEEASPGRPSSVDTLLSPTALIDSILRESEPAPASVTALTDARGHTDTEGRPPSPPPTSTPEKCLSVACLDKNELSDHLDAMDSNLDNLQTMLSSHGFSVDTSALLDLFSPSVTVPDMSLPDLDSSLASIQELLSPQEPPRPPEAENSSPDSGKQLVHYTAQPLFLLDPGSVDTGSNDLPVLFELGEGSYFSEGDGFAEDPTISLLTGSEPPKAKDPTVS
# Outline: as §1
# SPIC = target: T8, SPIC (Homo sapiens, UniProt Q8N5J4 1-248); conditions: protein: recombinant; tags: N-terminal GST; dsDNA, one strand shown
# T8 sequence: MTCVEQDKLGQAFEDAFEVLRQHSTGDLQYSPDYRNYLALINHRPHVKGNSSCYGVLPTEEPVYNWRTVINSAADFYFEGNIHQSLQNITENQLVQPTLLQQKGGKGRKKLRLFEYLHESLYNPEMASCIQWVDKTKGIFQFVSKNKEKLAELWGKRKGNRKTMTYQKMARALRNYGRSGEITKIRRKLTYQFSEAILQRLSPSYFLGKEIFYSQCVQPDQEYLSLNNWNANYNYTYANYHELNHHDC
# Outline: as §1
# ELF4 = ELF4 (Homo sapiens, UniProt Q99607 1-663); conditions: protein: recombinant; tags: N-terminal GST; dsDNA, one strand shown
# Chain of ELF4 (Q99607 whole entry): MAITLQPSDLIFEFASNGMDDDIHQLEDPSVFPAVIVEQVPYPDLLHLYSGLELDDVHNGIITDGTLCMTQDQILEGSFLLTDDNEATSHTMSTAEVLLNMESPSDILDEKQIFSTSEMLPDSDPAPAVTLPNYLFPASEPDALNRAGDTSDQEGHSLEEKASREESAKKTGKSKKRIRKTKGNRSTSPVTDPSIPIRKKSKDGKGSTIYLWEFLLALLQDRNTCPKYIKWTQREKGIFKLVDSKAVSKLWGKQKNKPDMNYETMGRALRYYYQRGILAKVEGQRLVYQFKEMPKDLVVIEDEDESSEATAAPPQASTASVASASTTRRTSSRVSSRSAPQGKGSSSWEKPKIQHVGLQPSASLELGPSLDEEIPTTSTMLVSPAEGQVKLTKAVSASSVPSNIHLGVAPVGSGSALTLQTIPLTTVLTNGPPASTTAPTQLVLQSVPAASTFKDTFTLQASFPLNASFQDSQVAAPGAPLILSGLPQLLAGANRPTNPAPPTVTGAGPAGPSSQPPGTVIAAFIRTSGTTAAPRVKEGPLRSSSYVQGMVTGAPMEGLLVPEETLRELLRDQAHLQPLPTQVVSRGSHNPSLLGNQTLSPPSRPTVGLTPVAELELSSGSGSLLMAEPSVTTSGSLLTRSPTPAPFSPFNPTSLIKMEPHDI
# Outline: as §1
# ELK4 = target: T9, ELK4 (Homo sapiens, UniProt P28324-2 1-405); conditions: protein: recombinant; tags: N-terminal GST; dsDNA, one strand shown
# T9 sequence: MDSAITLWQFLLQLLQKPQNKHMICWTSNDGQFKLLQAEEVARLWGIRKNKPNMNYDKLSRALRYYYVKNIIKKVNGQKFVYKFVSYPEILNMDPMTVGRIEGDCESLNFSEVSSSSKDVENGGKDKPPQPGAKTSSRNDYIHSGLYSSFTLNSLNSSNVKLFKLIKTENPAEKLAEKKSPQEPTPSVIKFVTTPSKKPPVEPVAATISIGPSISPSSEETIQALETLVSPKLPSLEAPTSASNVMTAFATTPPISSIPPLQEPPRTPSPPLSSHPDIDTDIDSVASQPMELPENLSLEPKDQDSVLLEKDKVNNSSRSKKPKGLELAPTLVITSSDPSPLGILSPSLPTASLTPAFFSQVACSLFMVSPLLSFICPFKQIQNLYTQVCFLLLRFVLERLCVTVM
# Outline: as §1
# ETV2 = target: T10, ETV2 (Homo sapiens, UniProt O00321 1-342); conditions: protein: recombinant; tags: N-terminal GST; dsDNA, one strand shown
# T10 sequence: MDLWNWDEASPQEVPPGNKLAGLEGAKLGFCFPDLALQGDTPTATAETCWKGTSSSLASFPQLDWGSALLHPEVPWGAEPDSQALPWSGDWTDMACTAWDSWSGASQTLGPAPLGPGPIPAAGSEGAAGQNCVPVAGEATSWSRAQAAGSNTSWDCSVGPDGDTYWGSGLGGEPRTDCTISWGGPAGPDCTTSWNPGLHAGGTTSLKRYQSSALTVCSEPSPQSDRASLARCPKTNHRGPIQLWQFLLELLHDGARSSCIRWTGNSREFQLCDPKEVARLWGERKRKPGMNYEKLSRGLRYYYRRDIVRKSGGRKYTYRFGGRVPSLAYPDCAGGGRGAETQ
# Outline: as §1
# ELF3 = target: T11, ELF3 (Homo sapiens, UniProt P78545 1-371); conditions: protein: recombinant; tags: N-terminal GST; dsDNA, one strand shown
# T11 sequence: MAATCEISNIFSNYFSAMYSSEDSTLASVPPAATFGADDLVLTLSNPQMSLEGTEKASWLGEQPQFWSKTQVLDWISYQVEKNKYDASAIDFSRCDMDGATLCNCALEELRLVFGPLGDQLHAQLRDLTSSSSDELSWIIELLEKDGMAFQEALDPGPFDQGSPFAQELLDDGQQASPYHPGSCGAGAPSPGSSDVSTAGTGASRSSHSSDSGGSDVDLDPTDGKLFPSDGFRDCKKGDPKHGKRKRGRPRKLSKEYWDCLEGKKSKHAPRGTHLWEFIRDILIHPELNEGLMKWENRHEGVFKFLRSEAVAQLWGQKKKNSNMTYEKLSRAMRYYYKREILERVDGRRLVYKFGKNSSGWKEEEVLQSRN
# Outline: as §1
# ETV1 = ETV1 (Homo sapiens, UniProt P50549 1-477); conditions: protein: recombinant; tags: N-terminal GST; dsDNA, one strand shown
# Chain of ETV1 (P50549 whole entry): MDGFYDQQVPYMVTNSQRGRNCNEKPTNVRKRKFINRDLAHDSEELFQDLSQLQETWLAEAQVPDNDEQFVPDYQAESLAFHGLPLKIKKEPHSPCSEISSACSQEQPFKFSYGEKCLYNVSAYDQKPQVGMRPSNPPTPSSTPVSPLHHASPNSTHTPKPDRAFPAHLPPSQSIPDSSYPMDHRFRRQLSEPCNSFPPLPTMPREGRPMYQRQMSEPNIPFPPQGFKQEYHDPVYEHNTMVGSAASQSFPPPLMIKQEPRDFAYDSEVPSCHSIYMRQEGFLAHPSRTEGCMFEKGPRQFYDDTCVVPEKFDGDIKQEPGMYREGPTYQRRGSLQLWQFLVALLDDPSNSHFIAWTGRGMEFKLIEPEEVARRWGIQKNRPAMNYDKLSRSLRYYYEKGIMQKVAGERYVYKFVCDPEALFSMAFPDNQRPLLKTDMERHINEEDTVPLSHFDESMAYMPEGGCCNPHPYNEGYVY
# Outline: as §1
sequence,measurement,setting,value
GAAGTT,binding signal,FLI1,"1.76 fold enrichment (6-mer frequency, TF over GST control)"
same,binding signal,ELK1,"1.66 fold enrichment (6-mer frequency, TF over GST control)"
same,binding signal,GABPA,"1.63 fold enrichment (6-mer frequency, TF over GST control)"
same,binding signal,ERG,"1.77 fold enrichment (6-mer frequency, TF over GST control)"
same,binding signal,ELF1,"1.61 fold enrichment (6-mer frequency, TF over GST control)"
same,binding signal,EHF,"1.72 fold enrichment (6-mer frequency, TF over GST control)"
same,binding signal,SPI1,"2.02 fold enrichment (6-mer frequency, TF over GST control)"
same,binding signal,SPIB,"1.72 fold enrichment (6-mer frequency, TF over GST control)"
same,binding signal,ELK3,"1.62 fold enrichment (6-mer frequency, TF over GST control)"
same,binding signal,FEV,"1.62 fold enrichment (6-mer frequency, TF over GST control)"
same,binding signal,ETV5,"1.66 fold enrichment (6-mer frequency, TF over GST control)"
same,binding signal,HSF1,"1.39 fold enrichment (6-mer frequency, TF over GST control)"
same,binding signal,SPIC,"1.76 fold enrichment (6-mer frequency, TF over GST control)"
same,binding signal,ELF4,"1.61 fold enrichment (6-mer frequency, TF over GST control)"
same,binding signal,ELK4,"1.52 fold enrichment (6-mer frequency, TF over GST control)"
same,binding signal,ETV2,"1.58 fold enrichment (6-mer frequency, TF over GST control)"
same,binding signal,ELF3,"1.82 fold enrichment (6-mer frequency, TF over GST control)"
same,binding signal,ETV1,"1.63 fold enrichment (6-mer frequency, TF over GST control)"
